In PubChem BioAssay (NCI) one finds growth data, which are given here for 27 molecules.

About 83,000 compounds went through this panel and 20% of them were active in at least one assay; those are over-represented in the sample as a whole.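 Interpretation: 100, growth as untreated; towards 0, rising growth inhibition; 0, no net growth; 0 to -100, cell death. Compounds scoring below 10 were considered active.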 Unmarked numbers belong to inactive results. Active and inactive are the calls of the source.

Test in all cases: NCI-60 one-dose screen, 48 h (100 = growth as untreated, 0 = no growth, -100 = all killed)
What all share (details): 10 µM unless noted

Assay [1] relates to RPMI-8226 leukemia.
In assay [2] the test system is OVCAR-8 ovarian.
Assay [3] concerns OVCAR-5 ovarian.
For assay [4], the system named is OVCAR-4 ovarian.
Assay [5] concerns SK-OV-3 ovarian.
Assay [6] concerns IGROV1 ovarian.
Assay [7] concerns HS 578T breast.
The subject of assay [8] is NCI/ADR-RES ovarian.
The test system of assay [9] is OVCAR-3 ovarian.

As to `O=C(NCCNc1cc(-c2cn(-c3ccccc3)nc2-c2cccc(O)c2)ccn1)Nc1cc(C(F)(F)F)cc(C(F)(F)F)c1`, the growth in assay [1] was 94.7%; in assay [2], 98.5%; in [3], 97.3%; in assay [4], 91.6%; in [5] it was 104%; in [6], 82.2%. Besides, the growth in [7] is 93.9%; in [8], 91.9%.

As to `COc1ccc2c(c1)c(-c1nn3cc(-c4ccncc4)nc3s1)cn2C`, the growth in assay [1] was 61.4%; in [2], 71.7%; in assay [3] it was 102%; in assay [4] it was 82.3%; in [5] it was 93.6%; in assay [6] it was 70.3%. Also, the growth in assay [7] was 86.9%; in [8] it was 69.8%.

Turning to `O=C(/C=C/c1cccc(Br)c1)c1cccc(OCCCCOc2cccc(C(=O)/C=C/c3cccc(Br)c3)c2)c1`, the growth in assay [1] is 56.8%; in [2], 105%; in [3] it was 104%; in assay [4], 109%; in [5], 107%; in assay [6] it was 101%. Also, the results for the growth in [9], in assay [7] and in [8] were 105%, 101% and 106%, respectively.

On to `Cc1csc(/N=C(N)/N=C(\N)c2cccs2)n1`, for which the growth is 101% in assay [1]; 101% in [2]; 115% in [3]; 105% in [4]; 92.3% in [5]; 101% in [6]. For the same molecule, the growth was 107% in [7] and 108% in assay [8].

Consider `COc1cc(-c2nc(-c3ccccc3)[nH]c2-c2ccnc(NCCCNS(=O)(=O)c3cccc(F)c3)n2)ccc1F`, for which the growth in assay [1] was 62.4%; in assay [2], 86%; in [3], 118%; in [4], 104%; in assay [5], 136%; in [6], -69.7% (active). Besides, the growth was 109% in assay [9], 103% in assay [7] and 92.1% in assay [8].

On to `COC(=O)CNC(=O)c1cccc(-c2cc(=O)c3c(OC)c(OC)c(OC)cc3o2)c1`, for which the growth in assay [1] was 94.8%; in assay [2], 98%; in assay [3], 98.1%; in [4] it was 102%; in [5], 118%; in assay [6], 99.1%. In addition, the growth was 99.7% in assay [7] and 99.5% in [8].

Consider `O=C(Nc1cccc(C(F)(F)F)c1)N1CCN(c2cc(-c3cn(-c4ccccc4)nc3-c3cccc(O)c3)ccn2)CC1`, for which the growth in [1] is 27.8%; in assay [2] it was 31.4%; in [3] it was 82.3%; in assay [4] it was 24.9%; in assay [5], 84.7%; in assay [6] it was 43.3%. In addition, the growth is 54.4% in assay [9], 53.5% in assay [7] and 28.5% in [8].

In the case of `C#C[C@]1(O)CC[C@H]2[C@@H]3CC=C4c5sc(N(C)c6ccccc6)nc5CC[C@]4(C)[C@H]3CC[C@@]21C`, the growth in [1] is 2.94% (active); in assay [2], 82%; in assay [3], 92.5%; in assay [4] it was 94%; in assay [5], 98.7%; in [6] it was 107%. Besides, the values for the growth in assay [7] and in [8] were 89.8% and 82.1%, respectively.

Take `CC(C)(C)c1cc(NC(=O)Nc2ccc(-c3cn4c5c(sc4n3)CCc3c[nH]cc3-5)cc2)no1`: the growth in assay [1] is -18.6% (active); in [2], 32.7%; in assay [3] it was 47.7%; in assay [4], 49%; in assay [5] it was 33.7%; in assay [7], -10.4% (active). Moreover, in [8], the growth is 29%.

On to `Brc1cccc(-c2cc(-c3ccc4c(c3)OC=CO4)[nH]n2)c1`, for which the growth in assay [1] is 22.5%; in assay [2] it was 42.3%; in assay [3], 71.5%; in assay [4], 82.1%; in [5], 67.9%; in [6] it was 41.3%. The figures for the growth in assay [7] and in [8] were 58.8% and 15.3%, respectively.

Turning to `Brc1cc(-c2cc(-c3ccc4c(c3)OC=CO4)[nH]n2)cs1`, the growth in [1] was 81%; in [2], 99.4%; in [3], 115%; in assay [4] it was 97%; in [5], 86%; in assay [6], 66.1%. Also, the growth is 90% in assay [7] and 65.4% in assay [8].

Regarding `O=C1C(SCc2ccccc2)=C(Cl)CN1c1ccccc1`, the growth in assay [1] was 83.9%; in assay [2], 101%; in [3], 97.5%; in [4], 103%; in assay [5] it was 126%; in assay [6], 103%. The growth is 104% in [7] and 102% in [8].

On to `COC(=O)[C@@H](Cc1c[nH]c2ccccc12)NC(=O)CCCCOc1cc(O)c2c(=O)cc(-c3ccccc3)oc2c1`, for which the growth in assay [1] is 71.8%; in [2], 87.5%; in assay [3], 104%; in [4] it was 80%; in [5], 97.7%; in [6] it was 87.5%. Moreover, the growth in assay [7] and in [8] was 80.9% in each case.

With `O=C(Nc1ccc(Cl)c(C(F)(F)F)c1)Nc1ccc2c(ccn2C(=O)c2cccc(F)c2)c1`, the growth was -6.63% (active) in assay [1]; 34.1% in assay [2]; 67.3% in assay [3]; 7.18% (active) in [4]; 99.1% in [5]; 25% in [6]. The figures for the growth in assay [9], in [7] and in assay [8] were 9.54% (active), 52.4% and 30.8%, respectively.

As to `O=C(Nc1ccc(Cl)c(C(F)(F)F)c1)Nc1ccc2oc(=O)ccc2c1`, the growth is -1.56% (active) in assay [1]; 43.4% in assay [2]; 75.6% in assay [3]; 81% in assay [5]; 30.7% in assay [6]; 83.1% in assay [7]. The growth in assay [8] was 19.6%.

With `Cc1ccc(CSC2=C(Cl)CN(c3ccc(Cl)cc3)C2=O)cc1`, the growth was 92.8% in assay [1]; 105% in assay [2]; 106% in assay [3]; 107% in [4]; 117% in assay [5]; 115% in assay [6]. For the same molecule, the growth was 107% in assay [7] and 103% in [8].

For `Cc1cc(NS(=O)(=O)c2ccc(NC(=O)CSc3nc4ccccc4c(=O)n3-c3ccccc3)cc2)no1`, the growth in assay [1] is 110%; in [2], 102%; in [3], 92.7%; in [4] it was 102%; in assay [5], 106%; in [9] it was 109%. Further, the growth was 93.3% in assay [7] and 102% in assay [8].

Consider `CC(C)(O)c1cncc(-c2ccc3ncc(C#N)c(N4CCc5cc(F)c(Cl)cc54)c3c2)c1`, for which the growth in [1] is 13.5%; in [2], 11.1%; in [3], 16.7%; in assay [4], -1.6% (active); in [5] it was -22.1% (active); in assay [6], -14.5% (active). Also, the figures for the growth in assay [9], in assay [7] and in assay [8] were 9.12% (active), -28% (active) and 14.8%, respectively.

Take `CN(C)c1ccc(-c2cc(-c3c[nH]c4ccccc34)nc(N)c2C#N)cc1`: the growth was 4.44% (active) in assay [1]; 25.6% in [2]; 48.8% in assay [3]; 69.5% in assay [4]; 30.9% in [5]; 42.2% in assay [6]. For the same molecule, the growth in assay [7] was 35.6%; in assay [8], 14.9%.

In the case of `Cc1ccc(-c2cc3nc(C(Cl)Cl)nc(-c4ccc(S(=O)(=O)N(C)C)cc4)n3n2)cc1`, the growth in assay [1] was 86.9%; in assay [2], 65.5%; in [3], 106%; in [4] it was 94.3%; in assay [5] it was 101%; in [6], 95%. For the same molecule, the values for the growth in assay [9], in [7] and in assay [8] were 108%, 105% and 78.8%, respectively.

Turning to `CCCNNC(=O)c1ccc(-c2ccc(NC(=O)CCCCCCC(=O)N[C@H](C(=O)N3C[C@H](O)C[C@H]3C(=O)N[C@@H](C)c3ccc(-c4scnc4C)cc3)C(C)(C)C)cc2)cc1`, the growth was 2.23% (active) in assay [1]; 27.3% in assay [3]; 53.6% in [4]; 18.5% in assay [5]; 25.5% in assay [6]; 30.2% in [9]. Also, the growth in [7] is 30.3%; in assay [8], 96.7%.

With `O=C(/C=C/C=C/c1csc(Br)n1)NO`, the growth was 60.7% in [1]; 85.7% in assay [2]; 98.2% in assay [3]; 103% in assay [4]; 113% in assay [5]; 106% in [6]. For the same molecule, the results for the growth in assay [7] and in assay [8] were 98.5% and 74.6%, respectively.

In the case of `COc1ccc(/C=N/NC(=O)CSc2nc(-c3cnccn3)cc(-c3cccs3)c2C#N)cc1OC`, the growth in assay [1] is 70.5%; in assay [2], 84.7%; in assay [3] it was 104%; in assay [4] it was 97.6%; in assay [5], 120%; in assay [6], 104%. Besides, the results for the growth in assay [9], in assay [7] and in assay [8] were 99%, 69.8% and 96.6%, respectively.

Turning to `Cc1[nH]c(C(=O)Nc2ccc(C(N)=O)cc2N2CCOC(C)C2)c(Cl)c1Cl` (stereo not given), the growth in assay [1] is 107%; in assay [2], 96.8%; in [3] it was 98.1%; in assay [4], 97.9%; in assay [5], 102%; in assay [6], 92.2%. In addition, the values for the growth in assay [9], in [7] and in assay [8] were 109%, 94.7% and 93.7%, respectively.

For the molecule `Cc1ccc(C(=O)Nc2ccc(CNCCN3CCNCC3)c(C(F)(F)F)c2)cc1C#Cc1cnc2cccnn12`, the growth in assay [1] was -23.3% (active); in assay [2], 2.74% (active); in assay [3], 51.8%; in [4] it was -23% (active); in [5], 114%; in assay [6] it was 11.8%. The growth was -20.5% (active) in assay [9], 36.6% in [7] and 71.6% in assay [8].

For the molecule `CC(=C(c1ccc(OCCN(C)C)cc1)c1ccc(OCCN(C)C)cc1)c1ccc(Cl)cc1`, the growth in assay [1] is -42.7% (active); in assay [2] it was -46.9% (active); in assay [3] it was -69% (active); in assay [4], -17.4% (active); in assay [5] it was 77.5%; in assay [6], -76.8% (active). Besides, the growth is -55.5% (active) in assay [9], -32.5% (active) in assay [7] and -49.8% (active) in assay [8].

As for `CC1=C(C)C(=O)C(Nc2cccc(C(=O)OC(C)(C)C)c2)=C(Cl)C1=O`, the growth in assay [1] was 10.3%; in [2], 92.9%; in [3], 106%; in assay [4], 80.2%; in assay [5], 103%; in assay [6], 12.4%. The results for the growth in assay [9], in [7] and in assay [8] were 101%, 97.2% and 97.6%, respectively.
